Measured values from PubChem BioAssay (NCATS).
Inconclusive results are not listed. Entries that show only a call come without a potency. Calls of active or inactive are those of the source. The call rests on the fitted dose curve; in most records, active means well fitted inhibition curve with a large enough effect in the repeat runs; inconclusive means weak or mixed curves; inactive means flat fitted curve, though single readings scatter.

biological target: Cytochrome P450 2D6 (Homo sapiens) (UniProt P10635); experiment: Cytochrome P450 family 2 subfamily D member 6 (CYP2D6) small molecule antagonists: luciferase biochemical (cell-free) qHTS assay (AID 1645840); settings: P450-Glo CYP2D6 enzyme, luciferin luminescence, 1 h; series mostly up to 57.4 µM; further: nearly all actives have a fitted effect of over 55% in size
Sequence (P10635 whole entry, looked up): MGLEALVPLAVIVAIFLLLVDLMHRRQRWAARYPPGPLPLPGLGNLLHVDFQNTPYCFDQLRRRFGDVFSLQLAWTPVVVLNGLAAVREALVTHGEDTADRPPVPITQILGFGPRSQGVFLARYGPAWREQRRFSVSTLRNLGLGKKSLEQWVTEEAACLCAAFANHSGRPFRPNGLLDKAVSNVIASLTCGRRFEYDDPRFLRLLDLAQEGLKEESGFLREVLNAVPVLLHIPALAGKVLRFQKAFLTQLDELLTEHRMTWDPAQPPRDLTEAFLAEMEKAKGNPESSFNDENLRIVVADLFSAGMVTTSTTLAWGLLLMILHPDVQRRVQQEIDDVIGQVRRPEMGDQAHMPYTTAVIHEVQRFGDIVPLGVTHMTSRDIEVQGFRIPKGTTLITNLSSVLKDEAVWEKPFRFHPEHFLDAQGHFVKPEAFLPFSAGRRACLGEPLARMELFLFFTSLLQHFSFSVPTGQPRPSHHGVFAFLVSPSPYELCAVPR
Summary of the method: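 P450-Glo CYP2D6 system: proluciferin substrate converted by enzyme to luciferin, read by luminescence proportional to activity. Enzyme-substrate mix with compound 10 min at room temperature, then NADPH regeneration 1 h before detection reagent.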
Potency means the concentration at half of the fitted maximal effect.

SMILES | Potency
CC[C@H](CO)Nc1cc(NCc2ccc(-c3ccccn3)cc2)c2ncn(C(C)C)c2n1 | 16.9 µM (active)
COc1ccc(NC(=O)c2nc(SCc3ccc(F)cc3)ncc2Cl)cc1 | inactive
COc1ccc(NC(=O)C2=C(C)Nc3nc(SCc4ccccc4C)nn3C2c2cc(OC)c(O)c(OC)c2)cc1 (centres undefined) | inactive
CN(C)S(=O)(=O)c1ccc(S(=O)(=O)N(Cc2ccccc2Cl)C[C@@H]2CCCO2)cc1 | inactive
CCc1ccc(S(=O)(=O)NCc2ccc3c(c2)CCN3C(=O)c2ccc(C)cc2)cc1 | 5.35 µM (active)
CCC(C)Nc1cc(C(=O)NC2CC3CCC(C2)N3c2ccc(C(=O)C3CC3)cn2)c(C)cc1C(N)=O (centres undefined) | inactive
COc1cc(C(=O)NC(c2ccccc2Cl)c2cc(Cl)c3cccnc3c2O)cc(OC)c1OC (centres undefined) | inactive
CN1C(=O)c2ccccc2Sc2ccc(NC(=O)Cc3ccc(Cl)cc3)cc21 | 6.01 µM (active)
CC(=O)c1ccc(N2CCN(c3ncnc4c3cnn4C)CC2)cc1 | inactive
CNS(=O)(=O)c1ccc(Cc2c(-c3cccc(-c4ccccc4)c3)[nH]n(-c3nc(C(=O)O)cs3)c2=O)cc1 | 26.8 µM (active)
Cc1ccc(CSc2nc3ccncc3n2Cc2nc(-c3ccccc3C)oc2C)cc1 | 2.39 µM (active)
Cc1ccn2c(Nc3ccccc3C)c(-c3ccccn3)nc2c1 | 19 µM (active)
COC(=O)c1c(-c2ccc(Cl)cc2)noc1N1CCN(c2ccccc2OC)CC1 | inactive
CC1=C(C(=O)Nc2cccc(C(N)=O)c2)C(c2ccccc2Cl)N=C(Nc2nc3ccccc3o2)N1 (centres undefined) | 8.49 µM (active)
